# Compound activity (PubChem)
# RORg inh – blocks mouse ROR gamma transcriptional activity; Drosophila S2 Gal4-RORgamma UAS-luciferase reporter, 20 h; Potency, µM (top dose mostly 53.6 µM), without a hit: at the highest dose activity change, negative = inhibition, most hits filed as inhibitors; hit rate 5.4% among 310,000; AID 2551; also: potency is read from the fitted curve at half-maximal effect; % is scaled to controls: 0 for no effect and ±100 for the full control effect; nearly all actives have a fitted effect of over 60% in size
#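 ROR gamma transcriptional activity was tracked as Gal4-UAS luciferase output in stably transfected Drosophila Schneider cells, with compound added 1 hr before 700 uM copper sulfate induction and a 20 hr ambient-temperature incubation.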
# Six1-Eya2 blk – blocks human Six1 binding to Eya2; Q15475+O00167; AlphaScreen GST-Six1/His-Eya2 binding, biochemical; stronger effect = lower value; activity change, % (concentration not given with the values); hit rate 0.56% among 360,000; AID 651725; in the data active = activity change below about -65%; inconclusive = mostly about -30% to -63%; also: % is scaled to controls: 0 for no effect and ±100 for the full control effect
# Target sequence (O00167 whole entry, looked up): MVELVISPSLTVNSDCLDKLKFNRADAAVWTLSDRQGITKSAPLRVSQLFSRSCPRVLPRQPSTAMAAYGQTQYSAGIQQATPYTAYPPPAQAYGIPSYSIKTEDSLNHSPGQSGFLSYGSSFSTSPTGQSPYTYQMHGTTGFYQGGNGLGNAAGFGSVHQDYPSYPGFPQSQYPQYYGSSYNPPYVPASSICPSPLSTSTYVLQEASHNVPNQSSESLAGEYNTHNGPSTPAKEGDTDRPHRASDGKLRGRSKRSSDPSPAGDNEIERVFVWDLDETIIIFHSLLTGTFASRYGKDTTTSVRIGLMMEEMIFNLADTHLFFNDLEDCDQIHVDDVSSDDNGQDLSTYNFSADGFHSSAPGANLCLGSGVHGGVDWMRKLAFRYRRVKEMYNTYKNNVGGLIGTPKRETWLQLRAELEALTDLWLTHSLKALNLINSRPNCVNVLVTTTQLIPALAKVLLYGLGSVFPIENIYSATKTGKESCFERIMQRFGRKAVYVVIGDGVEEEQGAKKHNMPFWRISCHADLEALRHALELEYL
# Target sequence (Q15475 whole entry, looked up): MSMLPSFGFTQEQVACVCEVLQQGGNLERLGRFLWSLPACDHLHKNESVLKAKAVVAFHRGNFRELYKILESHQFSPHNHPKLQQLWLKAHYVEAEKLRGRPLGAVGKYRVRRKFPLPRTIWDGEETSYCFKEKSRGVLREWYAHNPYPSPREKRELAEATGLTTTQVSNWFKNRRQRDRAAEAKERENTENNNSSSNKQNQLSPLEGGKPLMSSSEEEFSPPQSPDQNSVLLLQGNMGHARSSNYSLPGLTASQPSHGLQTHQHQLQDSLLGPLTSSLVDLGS
#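 AlphaScreen luminescence read after one hour at 37 °C in darkness. Pin-transferred compounds met GST-Six1 and His-Eya2 protein (5X stock 250 nM/500 nM) plus glutathione donor and Ni-chelate acceptor beads (5X, 50 ug/mL).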
# CtBP-E1A blk – inhibitors of CtBP/E1A interaction. AlphaScreen GST-E1A/His-CtBP binding, 1536-well; stronger effect = lower value. activity change, % (test concentration not listed). hit rate 0.49% among 340,000; in the data active = activity change below about -65%; inconclusive = mostly about -30% to -63%; also: % is scaled to controls: 0 for no effect and ±100 for the full control effect
#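 Steps: dispense buffer (Tris pH 8.0, NaCl 300 mM, TCEP 1 mM, BSA, Tween 20); add 5X protein mix (GST-E1A, His-CtBP, 125 nM each); pin 23 nL compound; 2 h at 37 °C, dark; add 5X beads (50 ug/mL); 1 h; read.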
# Gal4-VP16 FLuc – Gal4-VP16 reporter inhibition counter-screen. hit rate 3.5% among 310,000. Potency, µM (series often up to 53.6 µM), without a hit: at the highest dose activity, negative = inhibition, hits mostly inhibitors. Drosophila S2 Gal4-VP16 UAS-luciferase, luminescence, 20 h;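 also: Gal4-VP16 expression switched on by copper sulfate through the metallothionein promoter; potency is read from the fitted curve at half-maximal effect; % is scaled to controls: 0 for no effect and ±100 for the full control effect; nearly all actives have a fitted effect of over 50% in size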
# p53 reactivator – restores transcriptional activity of mutant p53. Potency, µM (series often up to 92.2 µM), for inactives: at the top dose activity change, positive = activation, actives largely listed as activators. hit rate 0.063% among 320,000. H1299 p53-A138V BP100-luciferase reporter, luminescence, 24 h. AID 504706; also: potency is read from the fitted curve at half-maximal effect; % of control where 0% means no effect; nearly all actives have a fitted effect of over 45% in size
#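 H1299 (p53-null), stable ts p53-A138V + BP100-Luc; 1000 cells/well, Opti-MEM/10% FBS; cpd 4 pt, 1:5; 24 h, 37 deg C, 5% CO2; detection reagent 10 min RT; luminescence.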
# Active calls of the source: *; ? = inconclusive; . = no result shown; ! = not confirmed by another sample; [ ] = dose if it differs, or a comment. Most compounds without a hit are left out; they make up all but 5.4% or so of the library. Unless noted, calls follow the shape of the dose curve; as a rule, active = well fitted curve in the direction sought with a large enough effect; inconclusive = small, poorly fitted or top-dose-only effect, or another doubt; inactive = no such curve, though single readings can be large; an effect the other way counts as inactive or inconclusive.
SMILES,RORg inh,Six1-Eya2 blk,CtBP-E1A blk,Gal4-VP16 FLuc,p53 reactivator
CN1/C(=C\C(=O)c2cncc(Br)c2)C(C)(C)c2ccccc21,-75.5%,57.8,67.9,11.2µM*,1.3%
COc1cccc(-n2c(C)c3c(OC)cccc(=O)c3c2C)c1,6.31µM*,-6.0,-5.0,?,-2.2%
CSCCC(NC(=O)c1cc(S(=O)(=O)N2CCOCC2)ccc1C)c1nc2ccccc2[nH]1 (configuration not stated),.,1.6,3.8,.,.
CC(C)(C)c1ccc(/C=C/C(=O)NC2=NCCS2)cc1,2.82µM*,-6.0,0.9,4.47µM*,11.1%
Cc1cc(Cl)cc(C)c1OCCOCCNCc1ccccc1,32.1%[1.91 µM],-1.9,.,0.2%,9.2%
CCOc1ccc(CCNC(=O)COC(=O)c2cc(OC)c(OC)c(OC)c2)cc1OCC,2.6%,.,.,-0.3%,0.6%
CCCC/C=C/[C@H](c1ccccc1)[C@H](CO)Cc1cccnc1,-0.8%,1.5,11.9,?,.
COc1cc(C2NC(=S)NC(C)=C2C(=O)c2ccccc2)ccc1O (configuration not stated),-20.8%,-3.1,1.3,-0.1%,-5.3%
C=CCc1cccc(/C=N/NC(=O)CNc2ccccc2OC)c1O,1.26µM*,-26.9,?,-1.8%,11.7%
Cc1nc(N2CCOCC2)c2cc(-c3ccccc3)sc2n1,9.7%,-3.2,-1.8,-2.5%,-0.1%
CC1=CC(=O)C=C(C)C1=NOC(=O)c1cccc([N+](=O)[O-])c1,11.2µM*,8.2,3.3,?,?
COC(=O)C(c1ccccc1Cl)N1CCc2sccc2C1 (configuration not stated),3.55µM*!,.,.,?,.
CC(=O)O[C@H]1C2=CO[C@H](C)[C@H]3[C@H]4C5=C([C@H](O)[C@H]6O[C@@H]6C5=O)[C@H](O[C@H]4C)[C@@]23C(=O)[C@H]2O[C@@H]21,?,.,.,-4.1%[10 µM],.
O=C(Nc1ccccc1N1CCN(C(=O)c2ccccc2)CC1)c1ccc([N+](=O)[O-])o1,5.62µM*,-28.0,-9.9,?,-13.6%
CN1/C(=C\C=O)C(C)(C)c2ccccc21,?,-0.1,5.4,-9.0%,-3.2%
O=C(NC(=S)Nc1ccc(N2CCOCC2)c(Cl)c1)C(c1ccccc1)c1ccccc1,2.82µM*,-17.7,0.0,5.62µM*,5.3%
Cc1cccc(OCc2nc(-c3ccccn3)n[nH]2)c1,1.58µM*,-94.0*,-89.2*,2.82µM*,.
CC(=O)c1ccc(NC(=S)NN2C(C)CCCC2C)cc1 (configuration not stated),8.91µM*,-24.6,5.6,?,0.6%
Oc1ccc(Cl)cc1-c1cc(-c2ccccc2Cl)[nH]n1,4.47µM*,0.7,5.3,10µM*,?
CC(C)C(=O)Nc1ccc(N2CCCC2)c(Cl)c1,-31.9%,-10.0,9.5,-1.0%,10.9%
COc1ncc2nc(-c3cc(F)cc(F)c3)c(=O)n(CCC#N)c2n1,8.1%,.,.,6.6%,.
Cc1ccccc1OCc1nnc(SCC(=O)O)n1-c1cccc(Cl)c1,10.2%,-1.8,-10.5,-0.5%,.
COc1ccc(Cn2cc(CN(C)C3CN(Cc4cn(Cc5ccc(OC)cc5)nn4)S(=O)(=O)C3)nn2)cc1 (configuration not stated),.,6.3,1.4,.,.
Cc1ccccc1-c1nc(CS(=O)(=O)CC(=O)N2CCOCC2)c(C)o1,-19.9%,4.3,-7.2,-0.4%,-3.5%
c1coc(CN2CCN(C(c3cccs3)c3nnnn3C3CCCC3)CC2)c1 (configuration not stated),5.9%,-13.6,-4.7,14.8%,-7.0%
O=C(NCC1CCCO1)C(=O)N/N=C/c1cc(Cl)ccc1O (configuration not stated),12.6µM*,-80.0*,-94.4*,?,8.7%
CCOC(=O)CSc1cc(C)c(C#N)c2nc3ccccc3n12,-33.9%,7.1,-0.4,3.2%,-2.2%
COc1ccccc1NC(=S)N1CCN(c2cccc(C)c2C)CC1,11.2µM*,-4.5,-6.5,11.2µM*,4.6%
COC(=O)[C@H]1C(OC)[C@@H](OC(=O)c2cc(OC)c(OC)c(OC)c2)C[C@@H]2CN3CCc4c([nH]c5cc(OC)ccc45)[C@H]3C[C@H]21 (some centres not stated),-34.3%,.,.,-6.5%,.
